# Assay results taken from PubChem BioAssay AID504558 (Broad Institute, 2011).
# Out of some 350,000 compounds screened, about 2,400 (0.69%) were called active. The sample as a whole holds a higher share of actives than the screen did. Unmarked numbers belong to inactive results. Cut-off read from the data, not from the text of the source: active = inhibition above about 41%; inconclusive = no clear call, values can overlap the other calls; inactive = below that.
# Test: blockers of LMP1-induced NF-kB reporter signal – cell-based, luminescence, single point, primary screen (AID 504558);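 note: 0% = neutral control wells and 100% = reference inhibitor control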
# Conditions: LMP1-induced NF-kappaB luciferase reporter cells, at 12.5 µM, active compounds read high
row,SMILES,inhibition
1,O=S1(=O)CCN(Cc2ccccc2)CC1,0.572%
2,Cc1cccc(C)c1NC(=O)CNC(=O)c1ccc(N2CCOCC2)c([N+](=O)[O-])c1,-0.676%
3,CN(C)C(CNC(=O)c1cc(Br)c(Br)s1)c1ccco1 (centres undefined),-1.49%
4,CCCCN1C(=O)C(CC(=O)NC(c2ccccc2)c2ccccc2)CC(C(=O)N2CCOCC2)=C1C (centres undefined),-3.52%
5,COc1ccc(CC(=O)Nc2sc(Cc3ccccc3)c(C)c2C(N)=O)cc1,0.44%
6,CC(C)OCC(O)CN1CCN(C(c2ccccc2)c2ccccc2)CC1 (centres undefined),-3.08%
7,COc1ccc(NC(=O)C/C(C)=N/NC(=O)c2cnccn2)cc1Cl,0.411%
8,O=c1oc2ccccc2cc1-c1cn(-c2ccccc2)c(=S)[nH]1,73.5% (active)
9,CCOC(=O)c1[nH]c2ccccc2c1N=C(C)N(CC)CC,0.352%
10,CC[C@]1(C(=O)OC)[C@H]2C(=O)N(Cc3ccccc3)C(=O)[C@H]2[C@H]2CN=C(SCc3ccc(Cl)cc3)N21,87.9% (active)
11,COc1cc2c(cc1OC)CN(CC(=O)Nc1ccc(F)cc1)CC2,9.89%
12,CCCCCCc1cc2cc(-c3nnc(-c4ccccc4)o3)c(=O)oc2cc1O,52% (active)
13,O=C(c1cc2cc(Br)cc(Br)c2oc1=O)N1CCOCC1,83.6% (active)
14,O=C(OCc1ccccc1)N1CCC2CC1c1ccc(-c3ccc4c(c3)OCO4)cc12 (centres undefined),-5.51%
15,O=C(O)c1cc([N+](=O)[O-])c(Nc2cccc3ccccc23)c([N+](=O)[O-])c1,1%
16,COc1ccc(CN2C(=O)C(CC(=O)NC3CCCCC3)CC(C(=O)N3CCOCC3)=C2C)cc1 (centres undefined),1.44%
17,Cc1cccc(NC(=O)COc2ccc(Br)cc2C)n1,-11.9%
18,OCCCNc1nccc(-c2cc(Nc3cccc(Cl)c3)ncn2)n1,88.6% (active)
19,Cc1cccc(NC(=O)C2CCCN2S(=O)(=O)c2ccc(F)cc2)c1C (centres undefined),-1.63%
20,O=C(CC(CC(=O)c1ccccc1)c1ccco1)c1ccccc1,-17.7%
21,CC(C)CCNC(=O)CC1C(=O)N(Cc2ccccc2)C(C)c2nc3ccccc3n21 (centres undefined),48.7% (active)
22,CS(=O)(=O)N1CCN(C(=O)c2cc3ccccc3oc2=O)CC1,9.53%
23,C[C@H]1Cn2cnc(C(=O)N[C@@H](Cc3c[nH]c4ccccc34)C(=O)OC(C)(C)C)c2C(=O)N1,-25.3%
24,O=C(CSCc1ccc(Br)cc1)Nc1ccc(S(=O)(=O)N2CCCCCC2)cc1,-7.38%

row,SMILES,inhibition
1,CC[C@H]1CN2CCc3cc(OC)c(OC)cc3[C@@H]2C[C@@H]1C[C@H]1NCCc2cc(OC)c(OC)cc21,89.9% (active)
2,COC(=O)c1ccc(NCc2cc(O)ccc2O)cc1,-94.1%
3,COc1ccc(CCN=C2SCC(=O)N2Cc2ccccc2)cc1OC,6.74%
4,COCc1nnc(NC(=O)c2ccc3c(c2)OCO3)s1,7.49%
5,CC(CN1CCOCC1)OC(=O)c1ccc(Cl)cc1Cl (centres undefined),-3.67%
6,O=C(Nc1nnc(-c2ccccc2F)s1)c1ccccc1F,-3.53%
7,COc1ccc(-c2ccc(CN3C(CC(C)C)C(=O)N(Cc4cn(CC5CCCCC5)nn4)CCS3(=O)=O)cc2)cc1 (centres undefined),17.4%
8,COc1cc(C2CC(=O)N3CN(Cc4ccccc4)CSC3=C2C#N)ccc1OCc1ccccc1 (centres undefined),65% (active)
9,O=C(CCc1ccc(O)cc1)NN=Cc1cc(Br)ccc1O,6.93%
10,O=C(CSc1ncnc2sccc12)N1CCN(C(=O)c2cccs2)CC1,69.5% (active)
11,CCN(CC)C(=O)C1=C(C)N(Cc2ccccc2)C(=O)C(CC(=O)NC(c2ccccc2)c2ccccc2)C1 (centres undefined),2.92%
12,COc1ccc(C2=NOC(COC(=O)c3ccc4ccccc4n3)C2)cc1 (centres undefined),3.2%
13,C[C@H]1CN([C@@H](C)CO)C(=O)CCCn2cc(nn2)CO[C@@H]1CN(C)C(=O)Nc1ccccc1,-0.0595%
14,CC(C)[C@H](NC(=O)c1ccccc1F)C(=O)Nc1cccc(S(=O)(=O)N2CCOCC2)c1,-8.03%
15,Cc1ccc([C@H]2C[C@H](O)[C@@H](n3cc(COC(=O)c4ccccc4)nn3)CN2CC2CCCCC2)cc1,4.84%
16,CCOc1cc2ccccc2cc1C(=O)Nc1ccccn1,-13.7%
17,CC(C)n1ncc2c(C(=O)N3CCN(Cc4cccs4)CC3)cc(C3CC3)nc21,-5.29%
18,CCCn1c(N)c(C(=O)CSc2nnc(Cc3cccs3)n2C2CC2)c(=O)[nH]c1=O,0.699%
19,CC(=O)c1ccccc1NC(=O)COC(=O)C1COc2ccccc2O1 (centres undefined),-0.0295%
20,COc1cccc(/C=C/c2ccc3ccccc3n2)c1OC(C)=O,56.9% (active)
21,C[C@@H]1CN([C@@H](C)CO)C(=O)CCCn2nncc2CO[C@@H]1CN(C)S(=O)(=O)c1ccc(-c2ccccc2)cc1,-1.13%
22,COc1cccc(NC(=S)N(Cc2ccc(C)cc2)Cc2ccccn2)c1,-9.16%
23,CCOC(=O)/C(=C\c1ccc([N+](=O)[O-])cc1)C(=O)c1cc(C(C)=O)c(Nc2ccccc2)s1,55.7% (active)
24,COCCCN1C(=O)C(CC(=O)NCc2cccs2)CC(C(=O)N2CCOCC2)=C1C (centres undefined),-3.59%

row,SMILES,inhibition
1,COc1cccc(OC)c1C(=O)N1CCN(Cc2ccccc2F)CC1,2.93%
2,Cc1cc2cc3n(c2nn1)N=C(Cl)CC3,3.98%
3,O=C(N/N=C/c1ccccn1)C12CC3CC(CC(C3)C1)C2,-4.71%
4,COc1ccc(/C=C2\SC(=S)N(CCC(=O)N3CCOCC3)C2=O)cc1OC,9.24%
5,CCOc1ccc(NS(=O)(=O)c2ccc(C(=O)NCC3CCCO3)cc2)cc1 (centres undefined),-2.59%
6,O=C(NCCN1CCOCC1)C1CCN(S(=O)(=O)c2ccccc2)CC1,5.14%
7,O=C(Nc1cc(F)ccc1F)c1ccc2c(=O)n3c(nc2c1)CCC3,-23.7%
8,C/C(=N\OCC(=O)O)c1ccc(Cl)cc1,-9.17%
9,Oc1c(Cl)cc(Cl)c(Cl)c1Cc1c(O)c(Cl)cc(Cl)c1Cl,52.3% (active)
10,C[C@H](CO)N1C[C@H](C)[C@@H](CN(C)C(=O)c2cccc(F)c2)Oc2cc(-c3cncnc3)ccc2S1(=O)=O,-0.771%
11,CC(=O)N1c2ccc(S(=O)(=O)N3CCC(C(=O)N4CCN(c5ccccc5)CC4)CC3)cc2CC1C (centres undefined),4.09%
12,C[C@@H]1CN([C@@H](C)CO)S(=O)(=O)c2ccc(C#Cc3cccc(F)c3)cc2O[C@H]1CN(C)S(=O)(=O)c1cn(C)cn1,5.98%
13,CC(=O)Nc1ccc(C=Cc2ccc([N+](=O)[O-])cc2)cc1,-20.1%
14,c1ccc(CNCc2ccc(CNCc3ccccc3)cc2)cc1,-5.41%
15,COc1ccc(NC(=O)N2CCCC2C(=O)NCc2ccccc2Cl)cc1 (centres undefined),86.6% (active)
16,Brc1ccc2ncnc(NCc3cccnc3)c2c1,27.2%
17,CC1(C)CC(N2CCN(C(c3ccccc3)c3ccccc3)CC2)=CC(=[N+]2CCCCC2)C1,50.9% (active)
18,Cc1ccc([C@H]2N[C@]3(CCCN(Cc4ccccc4)C3=O)[C@H]3C(=O)N(Cc4ccccc4)C(=O)[C@@H]23)cc1,4.09%
19,O=C(NN=Cc1ccccc1O)NN=Cc1ccccc1O,33.4%
20,Nc1ccc(C(=O)Nc2ccccc2N)cc1,43.3% (active)
21,Nc1cc(=O)c2[nH]cnc2[nH]1,5.05%
22,CCN(C(=O)Nc1cccc2ccccc12)c1ccccc1,2.61%
23,O=C(c1ccc2nc(N3CCOCC3)sc2c1)N1CCN(c2ccc(Cl)cc2)CC1,3.45%
24,CC(=O)NNC(=O)c1csc(Cc2c(Cl)sc3ccc(Cl)cc23)n1,8.06%

row,SMILES,inhibition
1,CCOc1cc(/C=N/NC(=O)c2ccncc2)cc(Br)c1O,-1.49%
2,COc1cccc(-n2c(=S)[nH]c3c(oc4ccccc43)c2=O)c1,-10.2%
3,CCn1cc(C(=O)N2CCN(Cc3ccc4c(c3)OCO4)CC2)c2cc(OC)c(OC)cc2c1=O,-0.487%
4,C[C@H]1CN([C@@H](C)CO)C(=O)c2cc(Br)cnc2O[C@H]1CN(C)S(=O)(=O)c1cccs1,-1.05%
5,Cc1cc(C)c2cc(C#N)c(N3CCNCC3)nc2c1,-5.81%
6,O=C1CCC(C(=O)OCC(=O)Nc2ccc(OC(F)F)cc2)=NN1,-2.22%
7,Cc1csc(NC(=O)c2ccc(-c3ccc(Cl)cc3Cl)o2)n1,5.23%
8,Cc1ccnc(NC(=O)Cn2ccc([N+](=O)[O-])n2)c1,53.9% (active)
9,O=C1CCC(=O)N1CCC(=O)N(C(=O)NC1CCCCC1)C1CCCCC1,-0.58%
10,O=C(c1cc(-c2ccc(O)cc2)on1)N1CCCc2ccccc21,83.9% (active)
11,CC1CCN(C(=O)CSc2nnc(-c3ccco3)n2N)CC1,-6.21%
12,Cn1nccc1C(=O)NC1CCCc2c1cnn2-c1ccccc1F (centres undefined),28.4%
13,CC(Sc1ccc(S(=O)(=O)N2CCN(C)CC2)cn1)C(=O)NC1CCCC(C)C1C (centres undefined),-17.5%
14,COc1ccc(-c2cn3ccc(C)cc3n2)cc1,48.2% (active)
15,COc1ccc(OC)c(NC(=O)C2CCCN2S(=O)(=O)c2ccc3c(c2)CC(C)N3C(C)=O)c1 (centres undefined),1.47%
16,O=C(Nc1ccc(Cl)cn1)c1ccccc1-c1ccccc1,3.03%
17,O=C(Nc1ccccc1Cl)/C(Cl)=C(\Cl)S(=O)c1ccccc1 (centres undefined),69.1% (active)
18,Cc1nc2ccccc2nc1CC(O)(c1ccccc1)c1ccccc1,-2.04%
19,O=C1c2ccccc2-c2ccccc2NC1O (centres undefined),5.68%
20,CC(=O)Nc1ccc2c3c(ccc([N+](=O)[O-])c13)CC2,3.38%
21,CC1(C)C2CCC1(C)C(OC(=O)c1ccc(O)cc1)C2 (centres undefined),-2.13%
22,O=C(NCc1ccccc1Cl)C1CCCN1S(=O)(=O)c1ccc(F)cc1 (centres undefined),45.2% (active)
